Rows were chosen to be rich in hits. Some 3.6% of all compounds tested hit in one or more screens of this group.
ERa coact inh: blocks coactivator binding to human estrogen receptor alpha | P03372 | TR-FRET ER-alpha LBD / SRC-1 peptide, estradiol-bound | inhibition, % at 25.6 µM | 1.7% of 86,000 active | AID 629; in the data active = inhibition above about 50%;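 also: 0% = receptor plus peptide control and 100% = peptide only without receptor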
Target sequence (P03372 whole entry, looked up, the tested form may be a part): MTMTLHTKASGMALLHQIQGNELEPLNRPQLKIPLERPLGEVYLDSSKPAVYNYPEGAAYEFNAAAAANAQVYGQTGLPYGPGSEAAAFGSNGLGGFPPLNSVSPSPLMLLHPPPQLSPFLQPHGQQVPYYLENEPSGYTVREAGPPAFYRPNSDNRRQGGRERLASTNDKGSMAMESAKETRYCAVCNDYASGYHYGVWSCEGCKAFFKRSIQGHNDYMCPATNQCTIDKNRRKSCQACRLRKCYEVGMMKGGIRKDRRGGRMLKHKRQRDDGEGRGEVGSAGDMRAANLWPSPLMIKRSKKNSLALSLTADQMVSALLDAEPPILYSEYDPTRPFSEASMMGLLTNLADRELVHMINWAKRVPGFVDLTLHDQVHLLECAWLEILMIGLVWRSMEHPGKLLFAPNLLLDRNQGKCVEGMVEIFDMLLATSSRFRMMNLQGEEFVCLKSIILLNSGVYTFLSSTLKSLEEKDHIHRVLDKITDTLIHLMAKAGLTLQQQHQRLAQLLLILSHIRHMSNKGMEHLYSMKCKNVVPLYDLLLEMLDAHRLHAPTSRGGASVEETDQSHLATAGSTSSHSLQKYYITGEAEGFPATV
ERa coact pot: enhances coactivator binding to human estrogen receptor alpha; AID 639; P03372; 1.3% of 86,000 active; coactivator binding (% of control), % at 25.6 µM; TR-FRET ERalpha-LBD/SRC-Cy5 coactivator binding, 2 h; 100 = basal binding, no effect; in the data active = activity above about 200%;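 also: binding measured in presence of low estradiol as agonist stimulus; 0% = peptide alone without receptor and 100% = receptor with peptide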
Candida biofilm: kills Candida albicans biofilms | 0.14% of 85,000 active | inhibition, % at 6 µM | C. albicans biofilm + clotrimazole, Alamar Blue | AID 834;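 active = inhibition above 20%; inactive = inhibition below 20%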;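 also: preformed 24 hr biofilms exposed to compound for 48 hr; 0% = biofilm without compound and 100% = blank killed by clotrimazole plus chlorhexidine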
ERb SRC1 inh: ER-beta (human) coactivator binding inhibition; TR-FRET ER-beta LBD / SRC1-Cy5 peptide binding; receptor agonist-loaded with 1 µM estradiol; AID 633; Q92731; inhibition, % at 25.6 µM; 1.3% of 86,000 active;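 active = compounds whose percent inhibition of the receptor-coactivator binding signal exceeds about 50% in the single-dose screen, limit read from the data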;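 also: 0% = receptor plus peptide wells without compound and 100% = peptide-only wells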
Smad3 inh: inhibitors of human Smad3 transcription factor binding | P84022 | TR-FRET Smad3/Dy647-FoxH1 peptide binding, europium anti-His | inhibition, % at 25 µM | 0.29% of 88,000 active | AID 630;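 active = compounds that reduce the energy-transfer binding signal between the protein and its labelled peptide by more than half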;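 also: 0% = Smad3 plus labelled peptide maximal FRET and 100% = peptide-only background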
* hit, by the source's call; · = no result shown; [ ] = dose if it differs, or a comment.

SMILES	ERa coact inh	ERa coact pot	Candida biofilm	ERb SRC1 inh	Smad3 inh
Cc1nc(CN2CCN(C(=O)c3ccc(Br)cc3)CC2)cs1	-22.2	94.2	5.7	-27.5	9.8
COc1cccc(-c2nnc3sc(-c4ccc(Cl)cc4)nn23)c1	28.6	151.6	5.7	20.6	-8.4
CC(C)CC1N=C2c3ccccc3N=C(SCc3cc(=O)n4ccccc4n3)N2C1=O (centres undefined)	-4.2	107.1	2.3	-8.6	0.9
CCN(CC)S(=O)(=O)c1cccc(-c2nnc(SCC(=O)NC3CCCCCCC3)n2N)c1	-0.2	124.8	1.0	1.6	9.9
COc1ccccc1NC(=O)C1=C(C)NC(SCC(=O)c2ccccc2)=C(C#N)C1c1ccco1 (centres undefined)	-8.3	277.8*[fluorescence artefact?]	5.1	4.5	-4.5
O=C(O)NCc1ccccc1 (tested in a mixture with another compound)	·	·	·	·	-8.7
Cc1nc2c(c(=O)n1CC1CCCO1)c1nc3ccccc3nc1n2Cc1ccc2c(c1)OCO2 (centres undefined)	68.7*[fluorescence artefact?]	107.9	3.8	58.2*[fluorescence artefact?]	0.2
CC(C)C(C)(C#N)NC(=O)CSc1nnc(-c2ccccc2)o1 (centres undefined)	-5.9	102.3	4.6	-7.6	12.3
O=C(Nc1ccc(C2CCCCC2)cc1)C1CCN(c2ncccn2)CC1	54.9*	233.7*[fluorescence artefact?]	4.7	29.6	11.5
NC(=O)CS(=O)C[C@H](N)C(=O)O (some centres undefined)	·	·	·	·	23.4
COc1nc(-c2ccc(C)cc2)ccc1-c1noc(-c2cccnc2)n1	20.6	557.4*[fluorescence artefact?]	7.4	4.9	3.4
Cc1ccc(NC(=O)CN(C)c2ccc(S(=O)(=O)N3CCN(C)CC3)cn2)cc1	-66.4	480.9*[fluorescence artefact?]	7.8	5.2	-8.6
C/C(=N\[N-]C(=[SH+])SCc1ccccc1)c1ccccn1.[Cl][Cu]	·	·	·	·	80.9*
O=C1C2CC=C(Cl)CC2C(=O)N1CCCCCCN1C(=O)C2CC=C(Cl)CC2C1=O (centres undefined)	56.0*	195.3	5.2	43.9	25.6
CCC(CC)C(=O)Nc1cc(C)c2c(=O)oc3ccccc3c2n1	7.0	98.0	3.9	7.6	3.6
Cc1ccc(S(=O)(=O)Cc2ccc(C(=O)O)o2)cc1	68.7*	24.7	0.1	76.0*	3.0
CCNC(=O)c1c(O)c2ccccc2[nH]c1=O	4.3	136.1	3.3	4.1	6.4
CC(O)CN(Cc1cccc(Cl)c1)CC(C)O (centres undefined)	-2.2	132.3	·	-3.5	5.3
Cc1nc2c3c(-c4ccccc4)nc(N4CCOCC4)nc3nn2c(C)c1CCC(=O)O	6.2	97.3	3.2	4.1	-3.2
Cc1cccc(NC(=O)N2CCC(c3nc4ccccc4o3)CC2)c1	-12.9	123.3	5.6	-4.2	2.1
CCN(CC)C(=O)CSc1nc2sc3c(c2c(=O)n1-c1ccc(C)cc1)CC(C)(C)SC3	-16.6	245.8*	0.9	-15.2	3.5
CCOc1ccc(C(=O)N2CCC(C(=O)c3ccc4c(c3)OCCO4)CC2)cc1	41.3	71.3	5.6	18.9	-1.4
O=C(CSc1nnnn1-c1cccc(F)c1)Nc1nc2ccccc2s1	55.0*[fluorescence artefact?]	298.5*	2.9	17.3	3.5
Clc1ccc(-c2nn3c(-c4ccccc4)nnc3s2)cc1	39.9	130.3	6.3	37.9	-7.9
O=C(CSc1nnc(-c2ccco2)n1-c1ccccc1)N1CCc2ccccc21	0.7	124.9	10.8	-0.6	2.5
SMILES	ERa coact inh	ERa coact pot	Candida biofilm	ERb SRC1 inh	Smad3 inh
Cc1cc(/C=N/Nc2ccc([N+](=O)[O-])cn2)c(C)n1-c1ccccc1	-0.9	101.8	25.3*	9.0	-2.6
CC(NC(=O)c1cc2c(=O)n(C)c3ccccc3c2n1C)c1ccc2c(c1)OCCO2 (centres undefined)	18.7	276.6*[fluorescence artefact?]	3.9	5.8	-10.8
COCCNC(=O)c1c(N)n(/N=C/c2cccs2)c2nc3ccccc3nc12	67.7*	30.0	5.3	49.5	6.8
COc1ccc(C2C=C(c3ccccc3)Nc3ncnn32)cc1 (centres undefined)	-12.3	109.0	-1.9	85.7*[fluorescence artefact?]	-7.4
COc1ccc(-c2nnc(SCC(=O)NCc3ccco3)o2)cc1	22.2	68.8	8.4	20.3	9.1
CC1Cc2ccccc2N1C(=O)CSc1nnc(-c2ccc(S(=O)(=O)N3CCCC3)cc2)o1 (centres undefined)	7.0	373.7*	6.8	13.2	2.0
CC1=NC(C(F)(F)F)(C(F)(F)F)C2=C(CC(C)(C)CC2=O)N1Cc1ccco1	5.2	102.0	-0.6	-4.2	7.1
CN(C)c1ccc(-c2nn3c(-c4ccc(Cl)cc4Cl)nnc3s2)cc1	85.3*[fluorescence artefact?]	51.1	5.5	64.3*[fluorescence artefact?]	27.1
COc1ccc(OC)c(N2C(=O)[C@@H]3C(c4ccccc4Cl)=NO[C@@H]3C2=O)c1	78.6*	22.8	-4.0	79.0*	48.1
CS(=O)(=O)NCCC1=CCCCC1	14.4	111.8	0.7	10.4	-11.1

Source: PubChem BioAssay
